In PubChem BioAssay AID651815 (National Center for Advancing Translational Sciences (NCATS), 2012):
Hit rate of the full screen: of about 2,100 compounds, about 1,100 (52%) were called active. About 29% were inconclusive and are not listed. Calls follow the shape of the dose curve; as a rule, active = well fitted inhibition curve with a large enough effect; inconclusive = small, poorly fitted or top-dose-only effect; inactive = no such curve, though single readings can be large or run the other way. The set was probably picked from earlier hits. Some of the results follow.

These compounds were tested against DNA dC->dU-editing enzyme APOBEC-3F (Homo sapiens) (UniProt Q8IUX4) (assay: qHTS for inhibitors of Vif-A3F interactions: Cherry picks counterscreen). Details: HeLa A3F-eYFP/Vif cells, eYFP fluorescence, 24 h; series mostly up to 46.1 µM.
Method in brief: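 HeLa cells stably expressing A3F-eYFP and Vif, cultured overnight, then treated 24 h at 37 degrees C with compounds at several concentrations; yellow fluorescence (488 nm Ex/500-530 nm Em) imaged on Acumen; MG132 positive control.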
Also: nearly all actives have a fitted effect of over 65% in size.
Potency is read from the fitted curve at half-maximal effect.

Chain of DNA dC->dU-editing enzyme APOBEC-3F (Homo sapiens) (Q8IUX4 whole entry, looked up): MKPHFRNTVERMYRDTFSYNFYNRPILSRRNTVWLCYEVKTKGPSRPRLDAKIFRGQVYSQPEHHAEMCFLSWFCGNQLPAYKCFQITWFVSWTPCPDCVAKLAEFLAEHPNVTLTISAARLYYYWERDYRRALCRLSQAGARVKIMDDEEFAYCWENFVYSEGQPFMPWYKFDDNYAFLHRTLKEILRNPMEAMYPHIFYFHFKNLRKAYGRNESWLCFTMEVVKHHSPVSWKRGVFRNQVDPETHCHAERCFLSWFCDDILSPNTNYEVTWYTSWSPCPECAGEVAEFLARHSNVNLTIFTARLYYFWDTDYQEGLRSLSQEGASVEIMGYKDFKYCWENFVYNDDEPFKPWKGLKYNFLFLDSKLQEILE

**Q.** How did the Potency turn out when `CN(C)S(=O)(=O)c1ccc2c(c1)/C(=C/c1cc3c([nH]1)CCCC3)C(=O)N2` was run?
**A.** Its Potency is 2.23 µM (active).

**Q.** `CC(C)c1ccc(C(=O)NCCCNC(=O)c2cnccn2)cc1` was tested. Which Potency did it give?
**A.** Its Potency is “inactive”.

**Q.** How did the Potency turn out when `COc1ccc(NC(=O)CN2C(=O)C3(SCC(=O)N3c3ccccc3)c3ccccc32)cc1Cl` (stereo unspecified) was run?
**A.** The Potency was “inactive”.

**Q.** For `CCOc1cc(/C=C2\N=C(SC(C)C(N)=O)N(c3ccc(OC(F)F)cc3)C2=O)ccc1O` (stereo unspecified), which Potency is on record?
**A.** The Potency was 4.44 µM (active).

**Q.** `CCCc1nc2c(C)cc(Br)cn2c1Cc1ccccc1` was tested. Which Potency did it give?
**A.** Its Potency is “inactive”.

**Q.** Which Potency does the source give for `COc1cc(OC)cc(C(=O)Nc2ccc(N3CCN(C(=O)c4cccs4)CC3)cc2)c1` here?
**A.** Its Potency is 7.9 µM (active).

**Q.** How did the Potency turn out when `COc1ccc2nc(SCC(=O)N3CC(=O)Nc4ccccc43)c(C#N)cc2c1` was run?
**A.** Its Potency is 16.4 µM (active).

**Q.** Which Potency does the source give for `CCOC(=O)c1cc2n(c1/N=C/N(C)C)-c1ccccc1C2=O` here?
**A.** The Potency was 18.4 µM (active).

**Q.** For `CC[n+]1ccccc1/C=C1\Sc2ccc(C)cc2N1C`, which Potency is on record?
**A.** Its Potency is 20.6 µM (active).

**Q.** Which Potency does the source give for `CCOC(=O)c1cnc(-n2nc(C)cc2C)nc1NNc1nc(-c2ccccc2)cc(-c2ccccc2)n1` here?
**A.** The Potency was “inactive”.

**Q.** How did the Potency turn out when `O=C(NCc1ccc2c(c1)OCO2)c1cc([N+](=O)[O-])ccc1N1CCCCC1` was run?
**A.** The Potency was 1.58 µM (active).

**Q.** With `COCCN(CCOC)Cc1c(O)ccc2c1O/C(=C\c1ccc(C)o1)C2=O` as the compound, how does the Potency read?
**A.** Its Potency is “inactive”.

**Q.** With `O=C(O)CSc1c2ccccc2cc2ccccc12` as the compound, how does the Potency read?
**A.** The Potency was “inactive”.

**Q.** How did the Potency turn out when `Cc1cc(/C=N/NC(=O)c2cc3ccccc3o2)c(C)n1C` was run?
**A.** The Potency was “inactive”.

**Q.** With `O=c1oc2cc(O)ccc2cc1-c1nc(-c2ccc(Cl)c(Cl)c2)cs1` as the compound, how does the Potency read?
**A.** Its Potency is 2.06 µM (active).

**Q.** Which Potency does the source give for `C(=C/c1nccc2c1[nH]c1ccccc12)/c1ccc2c(c1)OCO2` here?
**A.** The Potency was “inactive”.

**Q.** `CCCNc1c(F)c(F)c2c(C)c3ccccc3nc2c1F` was tested. Which Potency did it give?
**A.** The Potency was 15.8 µM (active).

**Q.** With `Cc1ccc(Cl)cc1NC(=O)Nc1cn(CC(C)C)c(=O)c2ccccc12` as the compound, how does the Potency read?
**A.** Its Potency is “inactive”.

**Q.** How did the Potency turn out when `C=C(NC(=O)C(=C)NC(=O)c1csc(C2=NC3c4csc(n4)C4NC(=O)c5csc(n5)C(C(C)(O)C(C)O)NC(=O)C5CSC(=N5)/C(=C/C)NC(=O)C(C(C)O)NC(=O)c5csc(n5)C3(CC2)NC(=O)C(C)NC(=O)C(=C)NC(=O)C(=C)NC(=O)C(C(C)C)NC2C=Cc3c(C(C)O)cc(nc3C2O)C(=O)OC4C)n1)C(N)=O` (stereo unspecified) was run?
**A.** Its Potency is 5.59 µM (active).

**Q.** How did the Potency turn out when `CC12CC3CC(C)(C1)CC(C(=O)NC(=S)N1CCOCC1)(C3)C2` was run?
**A.** The Potency was “inactive”.

**Q.** `Cc1ccc(N/C(N)=N/c2nc(CSc3nnc(C)s3)cc(=O)[nH]2)c(C)c1` was tested. Which Potency did it give?
**A.** Its Potency is 1.77 µM (active).

**Q.** Which Potency does the source give for `Cc1ccc(O)c(Nc2c3ccccc3nc3ccccc23)c1` here?
**A.** Its Potency is “inactive”.

**Q.** `CCOc1cc(S(=O)(=O)NCc2ccc(OC)cc2)c(OCC)cc1-n1cnnn1` was tested. Which Potency did it give?
**A.** The Potency was 12.5 µM (active).

**Q.** How did the Potency turn out when `Oc1sc(C=Nc2ccccc2)c2ccccc12` was run?
**A.** Its Potency is 23.1 µM (active).

**Q.** How did the Potency turn out when `CCOC(=O)c1csc(NC(=O)c2cc(-c3ccccn3)nc3ccccc23)n1` was run?
**A.** Its Potency is “inactive”.

**Q.** With `Cc1ccc2nc3sc(C(=O)N4CCCc5ccccc54)c(N)c3cc2c1` as the compound, how does the Potency read?
**A.** The Potency was 12.5 µM (active).

**Q.** With `CC(=O)Nc1sc2c(c1-c1nc3ccccc3s1)CCN(C(C)C)C2` as the compound, how does the Potency read?
**A.** Its Potency is 3.26 µM (active).

**Q.** For `N#C/C(=C/c1cccs1)c1ccccn1`, which Potency is on record?
**A.** Its Potency is 15.8 µM (active).

**Q.** With `N=C1S/C(=C\c2ccc(-c3cccc(Cl)c3)o2)C(=O)N1c1nccs1` as the compound, how does the Potency read?
**A.** The Potency was 18.4 µM (active).

**Q.** For `CCCCN1C(=O)/C(=C/C=C2\Oc3ccccc3N2CC)SC1=S`, which Potency is on record?
**A.** Its Potency is “inactive”.

**Q.** For `N#C/C(=C\c1ccc([N+](=O)[O-])o1)c1nc2ccccc2[nH]1`, which Potency is on record?
**A.** The Potency was 8.2 µM (active).

**Q.** Which Potency does the source give for `Cc1ccc(N2C(=O)[C@@H]3[C@H](C2=O)[C@H]2C=C(C(=O)c4ccccc4)C=CN2[C@@H]3C(=O)c2ccc(Cl)cc2)cc1` here?
**A.** Its Potency is “inactive”.

**Q.** `CC[n+]1c(/C=C/Nc2ccccc2)oc2ccc(OC)cc21` was tested. Which Potency did it give?
**A.** Its Potency is 16.4 µM (active).

**Q.** For `Cc1ccc(-c2cc(C(=O)N/N=C/c3c[nH]c4ccccc34)[nH]n2)cc1`, which Potency is on record?
**A.** The Potency was 3.53 µM (active).

**Q.** `O=C(N/N=C/c1ccsc1)c1cc(-c2cccs2)nc2ccccc12` was tested. Which Potency did it give?
**A.** The Potency was 15.8 µM (active).

**Q.** How did the Potency turn out when `COc1ccc(-n2nc3c(N4CCCC(C(=O)NCCc5ccccc5C)C4)nnc(C)c3c2C)cc1` (stereo unspecified) was run?
**A.** Its Potency is 25.9 µM (active).

**Q.** With `COc1cc(OC)c(OC)cc1/C=C1\CC(C)C/C(=C\c2cc(OC)c(OC)cc2OC)C1=O` (stereo unspecified) as the compound, how does the Potency read?
**A.** The Potency was 18.4 µM (active).

**Q.** For `Cc1ccc(C(=O)CSc2nc(-c3ccccc3)ccc2C#N)cc1`, which Potency is on record?
**A.** The Potency was 16.4 µM (active).

**Q.** For `CCOc1ccc(-c2cc(C(=O)N/N=C(\C)c3cccnc3)c3ccccc3n2)cc1`, which Potency is on record?
**A.** Its Potency is “inactive”.

**Q.** For `O=C(N/N=C/c1cccc2ccccc12)c1cc2ccccc2o1`, which Potency is on record?
**A.** The Potency was 7.9 µM (active).

**Q.** With `Cc1ccc(/C=C2/NC(=O)N(Cc3ccccc3F)C2=O)s1` as the compound, how does the Potency read?
**A.** The Potency was 4.11 µM (active).

**Q.** With `COc1ccc2c(Cl)c(C(=O)N/N=C3\CCCC(=O)C3)sc2c1` as the compound, how does the Potency read?
**A.** The Potency was 17.7 µM (active).

**Q.** How did the Potency turn out when `COc1ccc(NC2=CC(=O)CC(c3ccccc3)C2)c(OC)c1` (stereo unspecified) was run?
**A.** Its Potency is 5.59 µM (active).

**Q.** How did the Potency turn out when `Cc1ccc2nc(-c3ccccn3)c(NC3CCCC3)n2c1` was run?
**A.** The Potency was “inactive”.

**Q.** How did the Potency turn out when `CC(C)CN(CC(C)C)c1ccc(/C=C/c2ccnc3ccccc23)cc1` was run?
**A.** Its Potency is 20.6 µM (active).

**Q.** `COc1ccc(N=Cc2sc(O)c3ccccc23)cc1` was tested. Which Potency did it give?
**A.** Its Potency is 15.8 µM (active).

**Q.** How did the Potency turn out when `Cc1ccc(-c2cn3nc(-c4ccccc4)c(-c4ccccc4)nc3n2)cc1` was run?
**A.** The Potency was 18.4 µM (active).

**Q.** How did the Potency turn out when `CCCCOc1ccc(-c2cc(C(F)(F)F)c(C#N)c(SCC(=O)O)n2)cc1` was run?
**A.** Its Potency is 18.4 µM (active).

**Q.** With `Cc1ccc(/C(C#N)=C\c2ccc(N3CCOCC3)o2)cc1` as the compound, how does the Potency read?
**A.** The Potency was 15.8 µM (active).

**Q.** How did the Potency turn out when `CCC(=O)Nc1ccccc1-c1nc2ccccc2n(C(C)C(=O)Nc2ccc(OC)cc2)c1=O` (stereo unspecified) was run?
**A.** The Potency was 16.4 µM (active).

**Q.** How did the Potency turn out when `CCCN1C(=O)/C(=C\C=C2\N(CC)c3ccccc3C2(C)C)SC1=S` was run?
**A.** Its Potency is 2.59 µM (active).

**Q.** With `C=CCSc1nc2sc3c(c2c(=O)n1CC)CCC3` as the compound, how does the Potency read?
**A.** Its Potency is “inactive”.

**Q.** Which Potency does the source give for `CCN(CC)c1ccc(/C=C2\C(=N)N3N=C(CC(=O)N4CCOCC4)SC3=NC2=O)cc1` here?
**A.** The Potency was 0.0353 µM (active).

**Q.** How did the Potency turn out when `COc1ccc(-c2cnc3c(NC=O)cc(-c4ccccc4)cn23)cc1OC` was run?
**A.** The Potency was 1.77 µM (active).

**Q.** Which Potency does the source give for `COc1ccccc1N1CCN(C(=O)c2ccc3ncsc3c2)CC1` here?
**A.** Its Potency is “inactive”.

**Q.** How did the Potency turn out when `N#CCC(=O)N/N=C/c1ccc(N2N=C(c3ccccc3)CC2c2ccccc2)cc1` (stereo unspecified) was run?
**A.** Its Potency is 16.4 µM (active).

**Q.** `CS(=O)(=O)N(CC(=O)N1CCN(Cc2ccccc2)CC1)c1ccccc1F` was tested. Which Potency did it give?
**A.** The Potency was “inactive”.

**Q.** How did the Potency turn out when `CC[n+]1cc(C)ccc1/C=C/c1ccc(N(C)C)cc1` was run?
**A.** The Potency was 17.7 µM (active).

**Q.** `Cc1cc(C(=O)N/N=C/c2ccc(C)o2)c2ccccc2n1` was tested. Which Potency did it give?
**A.** The Potency was 2.23 µM (active).

**Q.** Which Potency does the source give for `CNC(=O)C(Sc1nc(C)nc2c1oc1ccccc12)C(C)=O` (stereo unspecified) here?
**A.** The Potency was “inactive”.

**Q.** For `COc1cc(Cl)c(C)cc1Nc1nc2ccccc2nc1NS(=O)(=O)c1ccccc1`, which Potency is on record?
**A.** The Potency was 1.46 µM (active).

**Q.** With `Cn1c(/C=C/c2ccc([N+](=O)[O-])o2)nc2ccccc2c1=O` as the compound, how does the Potency read?
**A.** Its Potency is 23.1 µM (active).

**Q.** With `COCCNC(=S)N/N=C(\C)c1ccc(OC(F)F)cc1` as the compound, how does the Potency read?
**A.** Its Potency is “inactive”.

**Q.** With `Cc1c(Cl)cccc1-c1ccc(/C=C(\C#N)c2nc3ccccc3[nH]2)o1` as the compound, how does the Potency read?
**A.** The Potency was 16.4 µM (active).

**Q.** `COc1ccccc1-c1cc(NC=O)c2ncc(-c3ccc(S(C)(=O)=O)cc3)n2c1` was tested. Which Potency did it give?
**A.** The Potency was 5.59 µM (active).

**Q.** For `O=C1OCC2=C1C(c1ccc3c(c1)OCO3)c1cc3c(cc1O2)OCO3` (stereo unspecified), which Potency is on record?
**A.** The Potency was 1.25 µM (active).
